# Compound activity: PubChem BioAssay, National Center for Advancing Translational Sciences (NCATS)
# PLK1 PBD block = qHTS for Inhibitors of PLK1-PDB (polo-like kinase 1 - polo-box domain): Primary Screen; Plk1 PBD binding of FITC phosphopeptide, fluorescence polarization; Potency, µM, for inactives: max response, negative = inhibition, usual class: inhibitors; 360,000 tested, 2.8% active; AID 720504, 2013; note: series mostly up to about 57 µM; nearly all actives have a fitted effect of over 65% in size
# Sfp PPTase inh = qHTS Assay for Inhibitors of Bacillus subtilis Sfp phosphopantetheinyl transferase (PPTase) | 4'-phosphopantetheinyl transferase ffp (Bacillus subtilis), Q9F4F7 | 310,000 tested, 3.5% active | Biochemical Sfp PPTase activity, qHTS | Potency, µM, for inactives: largest response in the series, negative = inhibition, usual class: inhibitors;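 note: the enzyme is Sfp with the accession as filed and its product quenches rhodamine fluorescence; 0% = enzyme reaction without inhibitor and -100% = no enzyme wells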
#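 Fluorescence-quenching assay: 15 nM Sfp-PPTase preincubated 15 min at room temperature with compound, then 5 uM rhodamine-CoA and 12.5 uM BHQ-2-labelled YbbR peptide added. Fluorescence (ex 525/em 598 nm) read at start and after 30 min; difference gives rate.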
# Gal4-VP16 FLuc = VP16 counterscreen qHTS for inhibitors of ROR gamma transcriptional activity. Potency, µM (top dose mostly 53.6 µM), for the others: at the top dose activity, negative = inhibition, most hits filed as inhibitors. Drosophila S2 Gal4-VP16 UAS-luciferase, luminescence, 20 h. 310,000 tested, 3.5% active. AID 2546, 2010;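 note: Gal4-VP16 expression switched on by copper sulfate through the metallothionein promoter; nearly all actives have a fitted effect of over 50% in size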
# RORgamma inh = qHTS for inhibitors of ROR gamma transcriptional activity | Nuclear receptor ROR-gamma (Mus musculus), P51450 | Drosophila S2 Gal4-RORgamma UAS-luciferase reporter, 20 h | Potency, µM (highest dose often 53.6 µM), for inactives: at the top dose activity change, negative = inhibition, actives largely listed as inhibitors | 310,000 tested, 5.4% active | AID 2551, 2010; note: nearly all actives have a fitted effect of over 60% in size
# Target sequence (P51450 whole entry, looked up, the tested form may be a part): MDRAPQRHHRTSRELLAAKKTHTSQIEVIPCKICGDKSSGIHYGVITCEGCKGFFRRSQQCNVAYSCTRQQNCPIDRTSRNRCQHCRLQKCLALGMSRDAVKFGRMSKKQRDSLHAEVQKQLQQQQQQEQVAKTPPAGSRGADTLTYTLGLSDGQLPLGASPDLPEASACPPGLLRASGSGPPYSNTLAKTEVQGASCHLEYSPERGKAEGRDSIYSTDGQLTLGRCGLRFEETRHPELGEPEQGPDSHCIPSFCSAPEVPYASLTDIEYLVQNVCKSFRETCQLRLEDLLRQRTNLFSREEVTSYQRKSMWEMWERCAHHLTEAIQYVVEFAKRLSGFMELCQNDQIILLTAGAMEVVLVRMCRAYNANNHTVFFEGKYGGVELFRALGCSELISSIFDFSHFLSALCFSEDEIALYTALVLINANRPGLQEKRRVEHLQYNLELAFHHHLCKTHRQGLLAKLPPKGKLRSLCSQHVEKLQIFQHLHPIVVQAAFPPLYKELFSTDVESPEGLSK
#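 Stably transfected Drosophila Schneider cells are the test system, with ROR gamma fused to Gal4 and luciferase under UAS control; luminescence is read after 20 hr of 700 uM copper sulfate induction at ambient temperature.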
# ALDH1A1 block = qHTS Assay for Inhibitors of Aldehyde Dehydrogenase 1 (ALDH1A1); Aldehyde dehydrogenase 1A1 (Homo sapiens), P00352; Purified ALDH1A1, NADH fluorescence, propionaldehyde substrate; Potency, µM (titrated, usually from 75.3 µM), for the others: at the highest dose activity, negative = inhibition, most hits filed as inhibitors; 220,000 tested, 7.3% active; active = well fitted inhibition curve with a large enough effect, not every such curve was filed as active; inconclusive = small, poorly fitted or top-dose-only effect, or another doubt; inactive = no such curve, though single readings can be large or run the other way;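 note: plate controls were no enzyme wells and a reference inhibitor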
# The depositor's hits bear a star; ? = inconclusive; / = no result shown; ! = not confirmed by another sample; [ ] = dose if it differs, or a comment. A selection: hits, their analogues and other compounds. The true share with any hit is near 12%. Unless noted, calls come from the whole dose curve; as a rule, active = well fitted curve in the direction sought with a large enough effect; inconclusive = small, poorly fitted or top-dose-only effect, or another doubt; inactive = no such curve, though single readings can be large; an effect the other way counts as inactive or inconclusive. Unless noted, % is set by controls: 0 for no effect and ±100 for the full control effect; potency is the fitted concentration of half-maximal effect.
SMILES,PLK1 PBD block,Sfp PPTase inh,Gal4-VP16 FLuc,RORgamma inh,ALDH1A1 block
CC(C)c1ccc(O)c(N)c1,1.1%,11.2µM*,?,-2.3%,28.2µM*
CCC(=O)OCC(=O)N=c1sccn1Cc1ccccc1Cl,1.7%,2.0%,-1.4%,-7.0%,/
O=C(O)/C(=C\c1ccc(F)cc1)c1ccc(-c2ccccc2)cc1,23.8µM*,11.2%,-4.9%,-12.4%,/
Cc1nc(N=Nc2cc(S(=O)(=O)O)c3cc([N+](=O)[O-])cc(S(=O)(=O)O)c3c2)c(COP(=O)(O)O)c(C=O)c1O,/,39.8µM*!,3.6%,-18.6%,?
CCN1CCN(C(=O)c2ccc(CS(=O)(=O)Cc3ccccc3Cl)o2)CC1,5.3%,/,/,/,/
CC1CN(C(=O)/C=C/c2ccc([N+](=O)[O-])s2)CC(C)O1 (centres undefined),-21.1%,15.2%,?,?,?
COc1ccc(C2NC(=S)NC(C)=C2C(=O)N2CCOCC2)cc1 (centres undefined),-1.6%,?,-0.6%,-16.2%,?
COc1cc(C(=S)N2CCOCC2)cc(OC)c1OS(=O)(=O)c1ccc(Cl)cc1,13.4µM*,44.7µM*,2.0%,-0.8%,/
CCOC(=O)C1=CN(Cc2ccco2)S(=O)(=O)NC1c1ccc(C(F)(F)F)cc1 (centres undefined),-12.2%,/,/,/,/
Cc1cc(Nc2ccccc2)n2nc(C)c(-c3ccccc3)c2n1,-4.3%,-1.3%,3.6%,12.9%,/
Cc1ccc(S(=O)(=O)N(C)C)cc1NC(=O)c1cc(S(=O)(=O)N2CCCCC2)ccc1N1CCOCC1,0.8%,/,/,/,/
COc1ccc(NC(=O)C(OC(=O)c2ccc([N+](=O)[O-])o2)c2ccccc2)cc1Cl (centres undefined),7.4%,16.2%,?,-34.9%,2.51µM*
Cc1ccc(-n2c(-c3nn(C)cc3Cl)n[nH]c2=S)cc1,-12.7%,12.6µM*,-18.7%,?,1.5%
O=C(NCc1cccnc1)C1CCN(S(=O)(=O)c2cc([N+](=O)[O-])ccc2Cl)CC1,-6.6%,/,/,/,/
Fc1ccc(CNC(=S)NC2CCCC2)cc1,-4.0%,26.5%,?,8.91µM*,14.0%
c1csc(-c2nc(NCC3CCCO3)c3ccccc3n2)c1 (centres undefined),4.0%,2.9%,-16.3%,?,/
Oc1ccccc1-c1nnc(COc2ccc(Cl)cc2Cl)o1,26.7µM*,-4.6%,4.47µM*,2.51µM*,?
Cc1ccc(/C=C/C(=O)N2CCN(S(=O)(=O)c3c(C)c(C)cc(C)c3C)CC2)o1,-27.0%,14.1µM*,?,?,14.1µM*
COc1ccc(NC(=O)CSc2nnc(COc3ccccc3)n2Cc2ccco2)cc1OC,-6.7%,-13.6%,11.2µM*,-40.4%,?
COc1ccc(C(=O)n2nc(-c3ccco3)nc2N)cc1OC,-17.7%,-2.4%,1.3%[10 µM],-5.9%,-3.0%
Cc1ccc(S(=O)(=O)N(C)C)cc1NC(=O)CCc1c[nH]c2ccccc12,-15.8%,17.1%,-4.2%,43.2%,4.47µM*
CC(C)c1nc2sc3c(=O)[nH]c(=S)[nH]c3c2c2c1CCCC2,23.8µM*,8.9%,-7.1%,12.4%,/
CC(C)C[C@H](NC(=O)c1nc[nH]c1C(=O)NCCNC(=O)OC(C)(C)C)C(=O)CNCCNC(=O)c1[nH]cnc1C(=O)N[C@@H](C)C(=O)OC(C)(C)C,-1.0%,/,/,/,/
Cc1cc(C(=O)N/N=C/c2sc(N3CCOCC3)nc2-c2ccccc2)c(C)o1,-9.5%,-33.3%,0.7%,?,?
COc1cccc(C2C3=C(Nc4[nH]n(-c5ccccc5)c(=O)c42)c2ccccc2C3=O)c1 (centres undefined),/,-21.3%,-10.1%,?,20µM*
SMILES,PLK1 PBD block,Sfp PPTase inh,Gal4-VP16 FLuc,RORgamma inh,ALDH1A1 block
COc1cc(-c2nc(S(=O)(=O)c3ccc(C)cc3)c(N(C)C)o2)cc(OC)c1OC,-0.1%,56.2µM*,5.9%,-29.3%,?
C=C1C2CC[C@@]3(C)C(c4ccoc4)OC(=O)C[C@@]13OC1CC(OC(C)=O)C(C)(C)C(CC(=O)OC)[C@@]12C (some centres undefined),/,0.6%,-0.9%,2.82µM*,7.7%
Cc1cccc(N2CC(C(=O)Nc3nnc(SCC(=O)Nc4nccs4)s3)CC2=O)c1 (centres undefined),6.3%,-7.1%,-5.5%,-18.7%,2.3%
CC(=O)c1cccc(NC(=O)/C=C/c2ccc([N+](=O)[O-])s2)c1,-13.7%,11.0%,4.47µM*,10µM*,-3.8%
[O-]/C(=C(\C(=S)Nc1ccc(Cl)cc1)[n+]1ccccc1)c1ccc(OC(F)F)cc1,?,50.1µM*,-2.0%,5.01µM*,?
CC1(C)Cc2cccc(OCC(=O)OCC(=O)Nc3ccc(S(N)(=O)=O)cc3)c2O1,3.6%,/,/,/,/
COc1cccc(-c2nc(N3CCN(C)CC3)c3ccccc3n2)c1,/,7.0%,-4.2%,-14.9%,9.5%
CCN1C(C)=C(C(=O)OC(C)C)C(c2ccccc2Cl)C(C(=O)O)=C1C(=O)O (centres undefined),/,25.6%,-11.6%,?,/
O=C(O)c1ccc(N/N=C/c2ccc(OC(=O)c3ccccc3Cl)cc2)cc1,29.9µM*,-6.8%,0.316µM*,0.398µM*,3.3%
BrC(=C\c1ccccc1)/C=N/Nc1ccc2nncn2n1,?,?,1.5%,-23.8%,/
C[C@@]12C=CC(=O)C=C1CC[C@@H]1[C@@H]2[C@H](O)C[C@]2(C)[C@@H]1CC[C@]2(O)C(=O)CO,/,28.1%,-4.3%[17 µM],2.5%[16.9 µM],9.7%[20.9 µM]
Cn1ccc(=S)c2ccccc21,11.9µM*,35.5µM*,-5.3%,1.7%,7.08µM*
CCCCC/C=C\C/C=C\C/C=C\C/C=C\CCCCCC(=O)NCCc1ccc(O)c(O)c1,/,-22.0%,1.2%,-2.9%,-4.3%
Cn1nc(C(C)(C)C)cc1C(=O)N1CCCCC1c1cc(C(=O)Nc2ccc3c(c2)OCO3)no1 (centres undefined),-7.4%,/,/,/,/
CC(C)(C)OC(=O)NCCCC1=CC2=CC(=O)C(C)(OC(=O)c3cnc4ccccc4n3)C(=O)C2=CO1 (centres undefined),/,-15.3%,1.7%,3.8%,0.0%
CCCC(=O)NC(c1ccc(C)cc1)c1ccc2cccnc2c1O (centres undefined),-10.5%,23.7%,2.24µM*,1.58µM*,/
O=C(CN1C(=O)c2ccccc2S1(=O)=O)c1ccc(F)c(F)c1,1.1%,5.3%,11.2µM*,10µM*,/
O=C(O)C1CSC2c3ccccc3C(=O)N12 (centres undefined),?,15.1%,1.5%,-7.7%,7.51µM*
CC(=O)c1c(NCc2ccccc2)nc(=O)n(-c2ccccc2)c1C,-4.1%,-15.1%,?,?,14.1µM*
Cc1onc(-c2ccccc2)c1-c1n[nH]c(=S)n1-c1ccc(C(=O)O)cc1,-14.6%,-3.6%,-5.6%,-22.6%,-12.3%
CCc1c(O)nc(SCC(=O)Nc2ccc(C)cc2)n(C2CCCCC2)c1=O,2.8%,-2.8%,-9.8%,8.1%,20µM*
